Laboratory results: PubChem BioAssay AID1376 (SRMLSC, 2008)
Values joined by “and” are separate entries in the source; they are usually repeats but may differ in a detail not shown here. Equal entries are not always repeated. Among all 220,000 compounds or so, about 530 (0.24%) were called active. Cut-off read from the data, not from the text of the source: active = inhibition above about 13%; inconclusive = no clear call, values can overlap the other calls; inactive = below that. Many of the other results were omitted from the sample, so actives are more common in it than they were. Results with a measured potency or affinity are listed apart. Some compounds were tested as several samples or in several runs, with calls that do not always agree.

These compounds were tested against Bifunctional protein GlmU (Mycobacterium tuberculosis (strain ATCC 25618 / H37Rv)) (UniProt P9WMN3) (assay: inhibition of mycobacterial GlmU enzyme – biochemical, glucosamine-1-phosphate acetyltransferase (AID 1376;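 note: 0% = complete reaction with vehicle and 100% = reaction without substrate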)). Settings: M. tuberculosis GlmU acetyltransferase enzyme assay; stronger effect = higher value;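 tested at 30 µM in the primary screen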.
Bifunctional protein GlmU (Mycobacterium tuberculosis (strain ATCC 25618 / H37Rv)), sequence (P9WMN3 whole entry, looked up): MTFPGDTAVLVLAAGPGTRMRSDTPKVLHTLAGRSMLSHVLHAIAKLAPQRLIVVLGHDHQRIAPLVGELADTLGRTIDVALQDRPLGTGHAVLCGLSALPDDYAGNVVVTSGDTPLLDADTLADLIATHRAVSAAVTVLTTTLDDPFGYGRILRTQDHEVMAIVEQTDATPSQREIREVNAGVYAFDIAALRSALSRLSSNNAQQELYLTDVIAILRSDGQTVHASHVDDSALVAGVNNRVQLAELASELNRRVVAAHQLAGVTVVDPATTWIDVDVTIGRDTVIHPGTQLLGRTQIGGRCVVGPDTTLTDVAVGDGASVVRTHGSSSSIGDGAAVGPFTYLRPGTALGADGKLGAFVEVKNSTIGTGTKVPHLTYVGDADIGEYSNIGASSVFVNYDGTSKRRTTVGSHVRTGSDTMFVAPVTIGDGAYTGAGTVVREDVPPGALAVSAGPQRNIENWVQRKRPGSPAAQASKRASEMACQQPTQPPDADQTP

Row | Compound | inhibition
1 | COc1ccc2c(c1)CCc1c(C(=O)N3CCc4ccccc4C3)noc1-2 | 5.33% (inactive)
2 | O=C1OC(c2cccs2)=N/C1=C\c1ccc(-c2ccccc2Cl)o1 | 7.66% (inactive)
3 | O=c1oc2ccccc2c(Nc2cccc(O)c2)c1[N+](=O)[O-] | 1.89% (inactive)
4 | CCn1c(-c2ccc(N)cc2)nc2ccccc21 | 4.62% (inactive)
5 | O=C1N=c2ccc(Br)cc2=C1c1sc(=S)n(NS(=O)(=O)c2ccccc2)c1O | 13.8% (active)
6 | Cc1cccc(N=Nc2cnc(N)s2)c1 | 4.97% (inactive)
7 | COc1ccc(C(=O)Nc2ccc([N+](=O)[O-])cn2)c(OC)c1 | 0.14% (inactive)
8 | O=C(COc1ccc(S(=O)(=O)NC2CCCCC2)cc1)N1CCN(c2ccc(F)cc2)CC1 | -2.74% (inactive)
9 | CCC(C)(C(=O)NC1CCCCC1)N(C(=O)c1ccccn1)c1ccccc1 (centres undefined) | 2.61% (inactive)
10 | CC(C)CNC(CC(=O)Nc1cccc([N+](=O)[O-])c1)C(=O)O (centres undefined) | 0.89% (inactive)
11 | Oc1c(C(c2ccccc2Cl)N2CCCC2)ccc2cccnc12 (centres undefined) | -1.53% (inactive)
12 | COc1ccc(/C=C/C(=O)Nc2cc(C(F)(F)F)ccc2Cl)cc1OC | -4.68% (inactive)
13 | O=C(NCc1ccc2c(c1)OCO2)C1CC(c2cccc(Br)c2)=NO1 (centres undefined) | 5.45% (inactive)
14 | CC1CCc2c(sc3ncnc(NS(=O)(=O)c4cccs4)c23)C1 (centres undefined) | 0.41% (inactive)
15 | O=C(O)c1cccc(N/N=C/c2cccs2)c1 | 4.35% (inactive)
16 | CCn1c(CSc2nc3ccccc3s2)nnc1SCC(=O)c1ccc(O)c(O)c1 | 5.09% (inactive)
17 | CC1=C(C#N)C(=O)N(C2CCS(=O)(=O)C2)C(=O)/C1=C\c1ccc(C)o1 (centres undefined) | 5.88% (inactive)
18 | COc1ccc(NC(=O)C(c2ccccc2)c2ccccc2)cn1 | -4.39% (inactive)
19 | CSc1ccc(/C=N/Nc2cccc(C(=O)O)c2)cc1 | 35.4% (active)
20 | Cn1c(Cc2ccc3c(c2)OCO3)nnc1SCC(=O)N1CCc2ccccc2C1 | 1.71% (inactive)

Row | Compound | inhibition
21 | COc1ccc(C2CC(=O)c3cc(OC)c(OC)cc32)cc1OC (centres undefined) | -0.52% (inactive)
22 | O=c1/c(=C\c2ccc(O)cc2)sc2nc(-c3ccccc3)c(-c3ccccc3)n12 | -5.24% (inactive)
23 | O=C(c1nnsc1S(=O)(=O)c1ccc(Cl)cc1)N1CCOCC1 | 0.93% (inactive)
24 | CC1Oc2cc3c(-c4c(O)cc(O)c5c(O)c6c(cc45)OC(C)C(C)C6=O)c(O)cc(O)c3c(O)c2C(=O)C1C (centres undefined) | 16.3% (active) and 8.27% (inactive)
25 | COc1ccc(OCc2n[nH]c(=S)o2)cc1 | 2.56% (inactive)
26 | COc1cc(C(=S)N2CCCC2)cc(Cl)c1OCC(=O)Nc1ccc(C)cc1C | -4.86% (inactive)
27 | Cc1cc(/C=C2\SC(=S)NC2=O)c(C)[nH]1 | 13.5% (active)
28 | Nc1c(C(=O)NC2CC2)sc2nc3c(c(-c4ccco4)c12)CC/C3=C/c1ccco1 | 16.9% (active)
29 | N=C1/C(=C\c2ccc(SCc3ccco3)o2)C(=O)N=C2SC=NN12 | 8.44% (inactive)
30 | Cc1cccc(Oc2ccc(NC(=O)c3ccccc3C(=O)O)cc2)c1 | 1.43% (inactive)
31 | Cc1cc(NC(=O)Cc2ccccc2)c2ccccc2n1 | -0.11% (inactive)
32 | N#C/C(=C/c1ccc(-c2ccc(S(N)(=O)=O)cc2)o1)c1nc2ccccc2s1 | 6.34% (inactive)
33 | O=C(c1ccccc1)N1CCN(Cc2c[nH]c3ccccc23)CC1 | -4.61% (inactive)
34 | O=C(NC1CC1)C1Nc2ccc(OC(F)(F)F)cc2C2C=CCC12 (centres undefined) | -0.17% (inactive)
35 | CN1CCN(C(=O)C2=C[C@@H](C3CCCCC3)C[C@@H](OCc3ccc(CO)cc3)O2)CC1 | 0.67% (inactive)
36 | CCC(=O)NCc1c(Cl)cccc1-n1cccc1 | -2.25% (inactive)
37 | CC(C)CN(C(=O)CSc1nnc2c(Cl)cc(C(F)(F)F)cn12)C1CCS(=O)(=O)C1 (centres undefined) | 52.2% (inactive)
38 | CCOc1cc2c(cc1C=O)OC(C)C2 (centres undefined) | -3.18% (inactive)
39 | O=C(CN1C(=O)S/C(=C\c2ccccc2)C1=O)NNC(=O)c1ccccc1O | 6.78% (inactive)
40 | COc1ccc(C2CC(c3ccc(OC)cc3)n3nc(N)nc3N2)cc1 (centres undefined) | 1.16% (inactive)

Row | Compound | inhibition
41 | O=C(O)C(Cc1ccccc1)N1C(=O)/C(=C/c2cccs2)SC1=S (centres undefined) | 17.4% (active)
42 | Cc1nc(NC(=O)C2CC2)sc1C | -0.38% (inactive)
43 | O=C/C(=C\Nc1ccccn1)c1nc2ccccc2o1 | 13.3% (active)
44 | CCOC(=O)C1(C)C=C(Nc2ccc(NC(C)=O)cc2)C(=O)N1c1ccc(NC(C)=O)cc1 (centres undefined) | 14.8% (active)
45 | Cc1ccc(C(=O)NC(=S)NNC(=O)CC#N)cc1 | -2.12% (inactive)
46 | CC(=O)Nc1ccccc1C(=O)C(=O)Nc1ccc(C)c(C)c1 | -3.19% (inactive)
47 | Cc1[nH]oc(=O)c1N=Nc1c(Cl)cccc1Cl | 1.64% (inactive)
48 | O=C(/C=C/c1ccco1)Nc1cccc(C(=O)Nc2ccccc2C(=O)O)c1 | 14.7% (active)
49 | O=C(O)CC(C(=O)Nc1ccc(Cl)c(Cl)c1)C1CCCO1 (centres undefined) | 5.87% (inactive)
50 | COc1cc2c(cc1NC(=O)Cn1cnc3c1c(=O)n(C)c(=O)n3C)oc1ccccc12 | 9.92% (inactive)
51 | Cc1cccc(-n2nc3c(c2NC(=O)CCC2CCCCC2)CS(=O)C3)c1C (centres undefined) | 19.3% (active)
52 | S=c1[nH]nc(COc2cccc(Cl)c2)n1Cc1ccccc1 | 2.34% (inactive)
53 | CCC(=O)N1CCC2(CC1)Oc1ccc(Cl)cc1C(=O)C21CC(c2ccccc2)=NO1 (centres undefined) | 3.83% (inactive)
54 | Cc1nn(CCCC(=O)Nc2sc3c(c2C#N)CCC3)c(C)c1[N+](=O)[O-] | -0.77% (inactive)
55 | O=C(COC(=O)c1c[nH]c(=O)[nH]c1=O)NCc1ccccc1 | 13.3% (active)
56 | COc1ccc(/C=C2\SC(=O)N(CC(=O)NNC(=O)c3ccccc3O)C2=O)cc1 | 6.62% (inactive)
57 | N#Cc1ccc(N=c2ssnc2Cl)cc1 | 18.4% (inactive)
58 | COc1ccc(C(=O)NC(=S)NC(C)(C)C)cc1Br | -2.26% (inactive)
59 | CCCC(c1nnnn1CC(=O)OCC)N(Cc1cc2ccc(C)cc2[nH]c1=O)C1CCCC1 (centres undefined) | 7.33% (inactive)
